Measurements published in PubChem BioAssay.
Results filed as inconclusive are left out. Calls of active or inactive are those of the source.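 The calls were made as follows, unless noted: active = viability at or below 10% of carrier control in both of two separate runs; inconclusive = viability at or below 10% in only one of the two runs; inactive = the rest.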

Experiments:
[1] = Her2 expression decrease, cell viability multiplex – SKBR3 breast tumor cells, AlphaScreen, ATP viability, primary screen (AID 461;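 active = Her2 level under about 52% in both replicate screens, with viability over 70% of control, limit read from the data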;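 as to Her2 level: lower value means less Her2 protein in the cells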;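 as to viability: percent of carrier control wells set as 100% viability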); settings: SKBR3 Her2 protein level, 18-24 h, measured here: SKBR3 viability, ATP luminescence, at 10 µM
[2] = molecular target: Receptor tyrosine-protein kinase erbB-2 (Homo sapiens) (UniProt P04626); test: as above; settings: 18-24 h, at 10 µM, stronger effect = lower value
[3] = reduced viability of SK-BR-3 breast cancer cells – cell-based, 24 h, human, pilot screen (AID 572); settings: SK-BR-3 viability, CellTiter-Glo luminescence, at 10 µM, stronger effect = lower value;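 also: compound exposure lasted between 18 and 24 h rather than exactly 24 h; 100% = carrier-treated control wells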
[4] = HUVEC growth inhibition – cell-based, human, primary screen (AID 575;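 active = viability at or below 30% in both replicate assays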;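 also: 100% = median of untreated cell wells with 0.1% DMSO on each plate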); settings: HUVEC proliferation, CellTiter-Glo luminescence, 72 h; at 10 µM; stronger effect = lower value
[5] = H69AR cell proliferation blockers – human, duplicate replicates, primary screen (AID 580;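 active = viability at or under a set limit in both replicates, limit being median viability minus 3 SD, cut at about 48% in these data, passing the limit was not always enough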;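 also: 100% = mean luminescence of untreated wells and 0% = no signal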); settings: H69AR lung tumor cells viability, ATP luminescence, 72 h; at 10 µM; stronger effect = lower value
[6] = MRP1 drug-resistance reversers in H69AR cells – cell-based, doxorubicin co-treatment, pilot screen (AID 601;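 active = viability loss from added drug above about 55%, and viability with drug at most 40%, in both replicates, limit read from the data, passing the limit was not always enough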); settings: CellTiter-Glo, 72 h, at 10 µM; for differential viability (reversal): stronger effect = higher value
[7] = yeast transport mutant growth inhibition pilot in 384-well plates, post-Golgi transport modulator project (AID 636; in the data active = inhibition above about 31%); settings: absorbance 615 nm, about 18 h, stronger effect = higher value
[8] = growth suppression of yeast trafficking mutant, preliminary HTS, modulators of trafficking downstream of Golgi apparatus project, 1536-format plate, OD 615 nm (AID 637; in the data active = inhibition above about 30%); settings: yeast transport mutant growth, absorbance 615 nm, 18 h; stronger effect = higher value
[9] = S. cerevisiae growth inhibition in permissive medium (OD615), pilot counter-assay for S. cerevisiae lifespan shortening project, permissive growth control (AID 705;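 active = growth inhibition above 25% in both replicates, a cutoff set 3 SD above the mean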); settings: OD615, 24 h, at 10 µM, stronger effect = higher value
[10] = S. cerevisiae growth inhibition in restrictive medium, OD615, pilot screen, restrictive growth control, yeast lifespan reduction project (AID 706;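 active = growth inhibition above a set limit, 3 SD over mean compound inhibition, in both replicates, cut at about 43% in these data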;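 also: modified DeaD lifespan yeast strain shifted to restrictive glucose medium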); settings: OD615, 48 h, at 10 µM, stronger effect = higher value
[11] = doxorubicin toxicity protection in MRP-1 cells – H69AR cells, CellTiter-Glo, duplicate, MRP-1 activator project, pilot screen (AID 807;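 active = viability increase at or above a cutoff of the median across tested compounds plus 3 SD, cut at about 8.5% in these data, passing the limit was not always enough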;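 also: compound pretreatment 18-22 h then 72 h combined with doxorubicin; 0% = doxorubicin alone and 100% = vehicle without doxorubicin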); settings: H69AR viability with doxorubicin, CellTiter-Glo luminescence; at 10 µM; stronger effect = higher value
[12] = viability of HCT116 without oncogenic beta-catenin – human colon tumor cells, pilot screen (AID 823;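 active = cell viability at or below a set limit in both duplicate runs, the limit being the all-compound median minus 4 SD, cut at about 23% in these data, passing the limit was not always enough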;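 also: 0% = wells killed by 20 µM Hyamine and 100% = untreated DMSO cell wells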); settings: HCT116 beta-catenin knockout viability, CellTiter-Glo, 60 h; at 10 µM; stronger effect = lower value
[13] = viability of PTEN-null HCT116 cells – cell-based, HCT116 clonal line, CellTiter-Glo, pilot screen (AID 824;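 active = viability at or below 27.92% in each of two runs, the all-compound median minus 4 SD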;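 also: 0% = 20 µM Hyamine control and 100% = vehicle cell control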); settings: HCT116 PTEN-deleted viability, 60 h, at 10 µM, stronger effect = lower value
[14] = RAM pathway blockade in budding yeast – dse1pr::URA3 reporter, 5-FOA selection, pilot screen (AID 869;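 active = inhibition over a set limit, the all-compound mean plus 3 SD, in both replicate runs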;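 also: 0% = DMSO wells with no growth and 100% = 10 µM 1-NA-PP1 with full growth; RAM network block rescues cells from 5-FOA so hits raise OD615 growth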); settings: S. cerevisiae dse1pr::URA3 5-FOA growth, OD615, 2 d; at 10 µM; stronger effect = higher value; strain carries analog-sensitive mutant Cbk1 kinase
[15] = RAM signaling pathway blockade in yeast – S. cerevisiae, Pdr1DBD-CYC8 efflux-inhibited sensitized strain, primary screen (AID 1298;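 active = RAM network inhibition above 8.4% in each of two replicates, 3 SD over the compound average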;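 also: 0% = DMSO untreated cells without growth and 100% = 10 µM 1-NA-PP1 full growth; higher means more yeast growth rescued from 5-FOA killing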); settings: S. cerevisiae cbk1-as DSE1-URA3 strain, 5-FOA growth OD615, 2 d; at 50 µM; stronger effect = higher value
[16] = H69AR cells + 2 uM doxorubicin, measured here: viability with 2 uM doxorubicin, stronger effect = lower value
[17] = H69AR cells, compound alone cytotoxicity

Chain of Receptor tyrosine-protein kinase erbB-2 (Homo sapiens) (P04626 whole entry, looked up): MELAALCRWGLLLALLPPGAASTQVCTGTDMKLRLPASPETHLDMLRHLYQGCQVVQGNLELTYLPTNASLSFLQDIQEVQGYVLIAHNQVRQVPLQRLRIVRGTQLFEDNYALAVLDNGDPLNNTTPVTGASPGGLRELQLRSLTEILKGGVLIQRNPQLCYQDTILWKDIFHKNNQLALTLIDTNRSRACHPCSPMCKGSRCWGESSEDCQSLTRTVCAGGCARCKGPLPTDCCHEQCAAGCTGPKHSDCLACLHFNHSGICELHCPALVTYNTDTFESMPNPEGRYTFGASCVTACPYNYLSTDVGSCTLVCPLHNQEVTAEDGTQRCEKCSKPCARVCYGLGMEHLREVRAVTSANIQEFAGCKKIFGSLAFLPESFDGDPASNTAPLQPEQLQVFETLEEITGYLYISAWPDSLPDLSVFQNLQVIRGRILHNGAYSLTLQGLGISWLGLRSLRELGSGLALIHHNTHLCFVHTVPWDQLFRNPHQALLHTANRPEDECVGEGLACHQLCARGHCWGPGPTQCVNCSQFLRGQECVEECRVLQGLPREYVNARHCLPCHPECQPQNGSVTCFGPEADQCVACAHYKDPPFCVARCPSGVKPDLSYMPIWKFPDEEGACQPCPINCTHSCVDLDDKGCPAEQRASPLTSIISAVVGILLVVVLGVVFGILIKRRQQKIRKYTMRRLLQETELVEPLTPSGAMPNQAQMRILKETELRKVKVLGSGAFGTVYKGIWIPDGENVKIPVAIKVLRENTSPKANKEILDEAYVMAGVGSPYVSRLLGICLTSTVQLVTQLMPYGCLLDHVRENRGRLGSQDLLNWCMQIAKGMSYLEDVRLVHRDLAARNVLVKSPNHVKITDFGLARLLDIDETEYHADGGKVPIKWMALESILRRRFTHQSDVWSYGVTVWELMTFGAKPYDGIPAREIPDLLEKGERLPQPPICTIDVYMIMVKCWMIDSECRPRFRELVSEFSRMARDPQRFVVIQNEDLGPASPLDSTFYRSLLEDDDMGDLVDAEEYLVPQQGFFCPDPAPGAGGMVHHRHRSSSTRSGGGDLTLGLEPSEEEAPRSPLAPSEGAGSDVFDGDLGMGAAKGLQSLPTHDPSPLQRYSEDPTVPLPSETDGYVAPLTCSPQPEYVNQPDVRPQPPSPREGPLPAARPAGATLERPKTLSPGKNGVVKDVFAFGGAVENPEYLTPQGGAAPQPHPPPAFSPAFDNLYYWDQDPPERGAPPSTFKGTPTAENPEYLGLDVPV

SMILES | viability [1] | Her2 level [2] | viability [3] | viability [4] | viability [5] | differential viability (reversal) ([6]; H69AR cells + 2 uM doxorubicin) | viability [6, 16] | viability [6, 17] | inhibition [7] | inhibition [8] | growth inhibition [9] | growth inhibition [10] | viability increase [11] | viability [12] | viability [13] | inhibition [14] | RAM network inhibition [15]
COc1ccc2c(c1OC)C(=O)OC2CC(=O)c1ccc(O)cc1 (stereo not given) | 100% | 111% (inactive) | 100% (inactive) | 106% (inactive) | 87.3% (inactive) | -3.06% (inactive) | 90.4% | 87.3% | 1.3% (inactive) | -4.17% (inactive) | -11.6% (inactive) | -10.6% (inactive) | -0.29% (inactive) | 102% (inactive) | 107% (inactive) | 0.365% (inactive) | 4.28% (inactive)
Cc1cccc(N2CCN(C(=O)c3cc4ccccc4oc3=O)CC2)c1C | 90.5% | 116% (inactive) | 90.5% (inactive) | 98.6% (inactive) | 100% (inactive) | 8.08% (inactive) | 92% | 100% | -6.53% (inactive) | -7.67% (inactive) | -4.18% (inactive) | -0.595% (inactive) | 1.65% (inactive) | 88.5% (inactive) | 94.3% (inactive) | 0.78% (inactive) | -1.13% (inactive)
CC1(C)NC(=O)N(CC(O)COc2cccc(F)c2)C1=O (stereo not given) | 97% | 112% (inactive) | 97% (inactive) | 110% (inactive) | 101% (inactive) | 1.67% (inactive) | 99.8% | 101% | 3.73% (inactive) | -1% (inactive) | -3.19% (inactive) | -1.89% (inactive) | -0.02% (inactive) | 99.9% (inactive) | 97.9% (inactive) | 1.2% (inactive) | 1.81% (inactive)
CCC(C)OC(=O)C1=C(C)NC2=C(C(=O)C(C(=O)OC)C(C)C2)C1c1ccc(N(C)C)cc1 (stereo not given) | 94.5% | 108% (inactive) | 94.5% (inactive) | 110% (inactive) | 95.8% (inactive) | 4.35% (inactive) | 91.5% | 95.8% | -2.11% (inactive) | -5.09% (inactive) | -3.15% (inactive) | -7.23% (inactive) | -0.39% (inactive) | 86% (inactive) | 75.7% (inactive) | 1.46% (inactive) | 8.17% (inactive)
CCCCCCn1c(SCC(=O)OC)nc2c1c(=O)[nH]c(=O)n2C | 100% | 90% (inactive) | 100% (inactive) | 81.1% (inactive) | 70.9% (inactive) | 0.365% (inactive) | 70.6% | 70.9% | -4.8% (inactive) | 1.33% (inactive) | -12.9% (inactive) | 9.17% (inactive) | -1.89% (inactive) | 98.6% (inactive) | 103% (inactive) | 0.08% (inactive) | 2.66% (inactive)
CCOC(=O)c1ccc(NS(=O)(=O)c2ccc3c(c2)oc(=O)n3C)cc1 | 132% | 118% (inactive) | 132% (inactive) | 118% (inactive) | 113% (inactive) | 7.4% (inactive) | 105% | 113% | -0.77% (inactive) | -2.17% (inactive) | -0.745% (inactive) | 3.2% (inactive) | 1.82% (inactive) | 101% (inactive) | 86.4% (inactive) | 0.865% (inactive) | 2.11% (inactive)
COc1cccc(-c2nc(CS(=O)(=O)CC(=O)N3CCc4ccccc4C3)c(C)o2)c1 | 93.5% | 86.5% (inactive) | 93.5% (inactive) | 93.3% (inactive) | 89.1% (inactive) | 6% (inactive) | 83.1% | 89.1% | -0.67% (inactive) | 0.98% (inactive) | 2.52% (inactive) | 8.9% (inactive) | -2.85% (inactive) | 75.5% (inactive) | 73.7% (inactive) | 1.68% (inactive) | 6.29% (inactive)
COc1ccccc1CC(=O)Nc1ccc(OC)c(OC)c1 | 102% | 98.5% (inactive) | 102% (inactive) | 101% (inactive) | 89.6% (inactive) | 6% (inactive) | 83.6% | 89.6% | -6.76% (inactive) | 5.74% (inactive) | -8.11% (inactive) | -4.82% (inactive) | -0.4% (inactive) | 101% (inactive) | 104% (inactive) | 1.22% (inactive) | 2.2% (inactive)
CSc1cccc(NS(=O)(=O)c2ccccc2)c1 | 78.5% | 88% (inactive) | 78.5% (inactive) | 107% (inactive) | 88.7% (inactive) | 1.02% (inactive) | 87.7% | 88.7% | -0.9% (inactive) | -5.33% (inactive) | -0.535% (inactive) | 3.39% (inactive) | 0.44% (inactive) | 92.1% (inactive) | 95% (inactive) | 0.96% (inactive) | 0.21% (inactive)
O=C1C2C3C=CC(C3)C2C(=O)N1c1cccc(N2C(=O)C3C4C=CC(C4)C3C2=O)n1 (stereo not given) | 91% | 100% (inactive) | 91% (inactive) | 109% (inactive) | 93.4% (inactive) | -4.17% (inactive) | 97.6% | 93.4% | -4.73% (inactive) | 4.75% (inactive) | -12% (inactive) | -11.8% (inactive) | -0.89% (inactive) | 104% (inactive) | 104% (inactive) | 3.84% (inactive) | 5.46% (inactive)
O=C(c1cccc(F)c1)N1CCc2ccccc21 | 96.5% | 80% (inactive) | 96.5% (inactive) | 91.2% (inactive) | 98.9% (inactive) | 3.25% (inactive) | 95.6% | 98.9% | -5.14% (inactive) | 0.98% (inactive) | -19.5% (inactive) | -20.4% (inactive) | -5.03% (inactive) | 86.3% (inactive) | 96% (inactive) | 0.88% (inactive) | 2.7% (inactive)
CN(C)c1oc(-c2ccccc2F)nc1C#N | 95% | 99.5% (inactive) | 95% (inactive) | 82.3% (inactive) | 101% (inactive) | 11.8% (inactive) | 89.5% | 101% | -2.8% (inactive) | 6.56% (inactive) | -11.3% (inactive) | -2.67% (inactive) | -0.62% (inactive) | 112% (inactive) | 106% (inactive) | 0.58% (inactive) | 3.09% (inactive)
CCOc1ccccc1C(=O)Nc1cc(=O)n(C)c(=O)n1C | 89.5% | 88.5% (inactive) | 89.5% (inactive) | 86.8% (inactive) | 88.1% (inactive) | -1.81% (inactive) | 89.9% | 88.1% | -5.47% (inactive) | 3.5% (inactive) | -0.335% (inactive) | 2.84% (inactive) | -0.06% (inactive) | 103% (inactive) | 100% (inactive) | 0.715% (inactive) | -2.04% (inactive)
COC(=O)c1cn(NC(=O)C2CCCO2)c(=O)c2ccccc12 (stereo not given) | 109% | 76% (inactive) | 109% (inactive) | 93.7% (inactive) | 96.6% (inactive) | 4.83% (inactive) | 91.8% | 96.6% | -6.35% (inactive) | -0.49% (inactive) | -21.3% (inactive) | -23.6% (inactive) | -0.57% (inactive) | 91.2% (inactive) | 98.8% (inactive) | 1.48% (inactive) | 3% (inactive)
Cc1cc(C)n2nc(SCc3nc4ccccc4[nH]3)nc2n1 | 87.5% | 81% (inactive) | 87.5% (inactive) | 98.3% (inactive) | 95.7% (inactive) | 8.56% (inactive) | 87.2% | 95.7% | 2.13% (inactive) | 3.28% (inactive) | -5.58% (inactive) | 15.5% (inactive) | -2.9% (inactive) | 91.2% (inactive) | 95.5% (inactive) | 1.77% (inactive) | 1.24% (inactive)
Cc1cccc(OCCNC(=O)c2ncn[nH]2)c1 | 100% | 108% (inactive) | 100% (inactive) | 92.5% (inactive) | 91.9% (inactive) | 3.36% (inactive) | 88.5% | 91.9% | 0% (inactive) | -5.17% (inactive) | -12.5% (inactive) | -4.79% (inactive) | 0.64% (inactive) | 94.2% (inactive) | 99.7% (inactive) | 1.01% (inactive) | -0.32% (inactive)
COc1cccc(C2=NOC(C(=O)N3CCc4ccccc4C3)C2)c1 (stereo not given) | 87% | 92.5% (inactive) | 87% (inactive) | 92.2% (inactive) | 92% (inactive) | 14.1% (inactive) | 77.9% | 92% | -1.41% (inactive) | -1.83% (inactive) | -9.41% (inactive) | 4.4% (inactive) | -2.18% (inactive) | 104% (inactive) | 95.5% (inactive) | -0.045% (inactive) | -2.13% (inactive)
Cc1nn(C(=O)c2ccc3c(c2)OCO3)c(N)c1-c1ccccc1 | 102% | 95% (inactive) | 102% (inactive) | 98.3% (inactive) | 94.2% (inactive) | 9.75% (inactive) | 84.5% | 94.2% | -1.47% (inactive) | 2.13% (inactive) | 3.15% (inactive) | 5.03% (inactive) | -2.76% (inactive) | 99.2% (inactive) | 98.2% (inactive) | 0.585% (inactive) | 1.02% (inactive)
CCOC(=O)c1sc2nc(NC(=O)C(C)(C)C)sc2c1C | 104% | 75.5% (inactive) | 104% (inactive) | 62.8% (inactive) | 79.3% (inactive) | 11.9% (inactive) | 67.5% | 79.3% | -3.73% (inactive) | -4.59% (inactive) | -1.74% (inactive) | 5.62% (inactive) | -4.43% (inactive) | 74.5% (inactive) | 74% (inactive) | -0.52% (inactive) | 3.13% (inactive)
CCC(C)(NC(=O)c1ccc(=O)[nH]c1)C(=O)NC1CCCC1 (stereo not given) | 102% | 96.5% (inactive) | 102% (inactive) | 107% (inactive) | 94.1% (inactive) | 12.3% (inactive) | 81.8% | 94.1% | -5.2% (inactive) | -0.67% (inactive) | -11.7% (inactive) | -35% (inactive) | 0.76% (inactive) | 105% (inactive) | 97.9% (inactive) | 1.92% (inactive) | 2.77% (inactive)
